Measured values: ChEMBL document CHEMBL4513146, “CO-ADD screening of Karazin Kharkiv National University (Ukraine) compounds”
Entries with a potency or affinity are not part of this list.

Legend:
[1] = tested on: Klebsiella pneumoniae; conditions: Concentration 32 ug.mL-1;; ASSAY_TEST Inhibition of Bacterial Growth; detection method Absorption (OD600); MEDIA CAMHB; plate type 384well; NBS; CORNING #3640; time 18 hr
[2] = tested on: Candida albicans; conditions: Concentration 32 ug.mL-1; ASSAY_TEST Inhibition of Fungal Growth; detection method Absorption (OD530)
[3] = tested on: Cryptococcus neoformans; conditions: Concentration 32 ug.mL-1; ASSAY_TEST Inhibition of Fungal Growth; detection method Resazurin; Absorption (OD600-OD570); plate type 384well; NBS; CORNING #3640

In the case of COc1ccc(NC(=O)Cn2nc3c4cc(-c5ccc(C)c(C)c5)nn4ccn3c2=O)c(OC)c1, the Inhibition [1] is reported as -0.09%, the Inhibition [2] is reported as 3.53% and the Inhibition [3] is reported as -22.33%.
In the case of Cc1ccc(NC(=O)Cn2nc3ccc(-c4ccccc4)nn3c2=O)cc1, the Inhibition [1] is reported as 0.91%, the Inhibition [2] is reported as 16.23% and the Inhibition [3] is reported as -12.72%.
N#Cc1ccc(NC(=O)Cn2nc3c(SC4CCCCC4)nccn3c2=O)cc1 gave an Inhibition [1] of 10.51%, an Inhibition [2] of 3.23% and an Inhibition [3] of -20.35%.
In the case of Cc1ccc(C(=O)CSc2nnc3c(=O)n(-c4ccc(F)cc4)ccn23)c(C)c1, the Inhibition [1] is reported as 5.21%, the Inhibition [2] is reported as 2.78% and the Inhibition [3] is reported as -8.55%.
Molecule CCc1ccc(N(Cc2cccc(Cl)c2)S(=O)(=O)c2cccn3c(C)nnc23)cc1 has an Inhibition [1] of 7.34%, an Inhibition [2] of 9.1% and an Inhibition [3] of -5.8%.
Molecule CC(C)NC(=O)CSc1nnc2c(=O)n(-c3ccccc3)ccn12 has an Inhibition [1] of 11.98%, an Inhibition [2] of 2.07% and an Inhibition [3] of -5.87%.
O=C(Cn1nc2c(Oc3ccccc3)nccn2c1=O)Nc1ccccc1Cl showed an Inhibition [1] of 5.8%, an Inhibition [2] of -0.88% and an Inhibition [3] of -12.94%.
CCc1nnc2c(S(=O)(=O)N(Cc3ccc(OC)c(F)c3)c3ccccc3)cccn12 was tested, and the Inhibition [1] was 7.72%, the Inhibition [2] was -1.05% and the Inhibition [3] was -3.11%.
Molecule Cc1cccc(C)c1NC(=O)Cn1c(=O)c2nnc(C(C)C)n2c2ccccc21 has an Inhibition [1] of 1.46%, an Inhibition [2] of 4.52% and an Inhibition [3] of -19.69%.
CCCCOc1ccc(-c2cc3c4nnc(SCC(=O)Nc5cccc(C(C)=O)c5)n4ccn3n2)cc1 was tested, and the Inhibition [1] was 9.96%, the Inhibition [2] was 5.2% and the Inhibition [3] was -6.36%.
O=C(Cn1nc2c(Sc3ccccc3)nccn2c1=O)Nc1ccc2c(c1)OCO2 was tested, and the Inhibition [1] was 1.19%, the Inhibition [2] was 12.77% and the Inhibition [3] was -5.13%.
Molecule CCC(Sc1nnc2c(=O)n(-c3cccc(OC)c3)ccn12)C(=O)Nc1cc(OC)cc(OC)c1 (stereo unspecified) has an Inhibition [1] of 9.6%, an Inhibition [2] of -0.37% and an Inhibition [3] of -13.16%.
With COc1ccccc1CNC(=O)Cn1nc2c(N3CCC(C)CC3)nccn2c1=O the Inhibition [1] was 13.15%, the Inhibition [2] was 4.39% and the Inhibition [3] was -8.45%.
Molecule CCCCc1ccc(NC(=O)Cn2nc3c(Sc4ccccc4CC)nccn3c2=O)cc1 has an Inhibition [1] of -8.8%, an Inhibition [2] of 24.82% and an Inhibition [3] of -8.24%.
Molecule COc1ccc(C(=O)CSc2nnc3c(=O)n(-c4cccc(OC)c4)ccn23)cc1 has an Inhibition [1] of 12.72%, an Inhibition [2] of 5.69% and an Inhibition [3] of -12.42%.
O=C(Cn1nc2c(=O)n(-c3ccc(Br)cc3)ccn2c1=O)Nc1cc(F)ccc1F gave an Inhibition [1] of 9.16%, an Inhibition [2] of 1.05% and an Inhibition [3] of -5.83%.
Work on Cc1cccc(C)c1NC(=O)Cn1nc2c(Sc3ccccc3)nccn2c1=O yielded an Inhibition [1] of -1.09%, an Inhibition [2] of 0.55% and an Inhibition [3] of -9.17%.
Cc1cc(C)c(NC(=O)Cn2nc3ccc(SC(C)(C)C)nn3c2=O)c(C)c1 was tested, and the Inhibition [1] was 14.36%, the Inhibition [2] was 2.38% and the Inhibition [3] was -25.26%.
CCCCc1ccc(NC(=O)Cn2nc3c(N4CC(C)CC(C)C4)nccn3c2=O)cc1 (stereo unspecified) was tested, and the Inhibition [1] was 3.89%, the Inhibition [2] was 4.16% and the Inhibition [3] was -10.16%.
With CCCN(C)c1nccn2c(=O)n(CC(=O)Nc3cccc(C(F)(F)F)c3)nc12 the Inhibition [1] was 7.15%, the Inhibition [2] was -0.05% and the Inhibition [3] was -3.78%.
With CCc1ccc(N(Cc2ccccc2F)S(=O)(=O)c2cccn3c(C)nnc23)cc1 the Inhibition [1] was 6.64%, the Inhibition [2] was 0.88% and the Inhibition [3] was -9.4%.
Molecule CCc1nnc2c(SCC(=O)Nc3cc(Cl)ccc3C)nc3ccccc3n12 has an Inhibition [1] of 15.39%, an Inhibition [2] of 3.09% and an Inhibition [3] of -9.04%.
Work on O=c1c2sccc2n2c(=O)n(Cc3ccccc3Cl)nc2n1CCc1ccccc1 yielded an Inhibition [1] of 12.78%, an Inhibition [2] of 2.07% and an Inhibition [3] of -28.45%.
With CC(C)c1ccc(N(Cc2ccccc2)S(=O)(=O)c2cccn3cnnc23)cc1 the Inhibition [1] was 5.94%, the Inhibition [2] was 6.69% and the Inhibition [3] was -11.77%.
For CC(C)NC(=O)CCn1c(=O)c2cc(Cl)ccc2n2c(=O)n(CC#N)nc12, the Inhibition [1] was 4.55%, the Inhibition [2] was 6.33% and the Inhibition [3] was -24.01%.
With Cc1ccc(Oc2nccn3c(=O)n(CC(=O)N4CCN(c5ccccc5F)CC4)nc23)cc1 the Inhibition [1] was 13.64%, the Inhibition [2] was -0.66% and the Inhibition [3] was -23.01%.
Molecule COc1ccc(NC(=O)Cn2nc3c4c5c(sc4ncn3c2=O)CCCC5)cc1 has an Inhibition [1] of 6.74%, an Inhibition [2] of 5.37% and an Inhibition [3] of -17.73%.
